Results as given in article PMC7819943, “Rice protein-binding microarrays: a tool to detect cis-acting elements near promoter regions in rice”.
Whole data set: some 39,000 sequences, median “fluorescence intensity (a.u.)” near 4,300, cut for the highest 2% near 39,000. The sample holds the highest values, similar sequences and a random draw of the others, so the mix is not that of the screen.

target: T1, OsSMF1 (Oryza sativa, UniProt Q6ZLB0 1-436); assay: protein-binding microarray (RPBM); PBS, 2% BSA, 51.3 ng/ul salmon testes DNA, 50 uM zinc acetate, 200 nM TF, 25 C, 1 h; high values mean tight binding; conditions: protein: recombinant; tags: N-terminal polyhistidine and DsRed monomer fusion (pET32a); chain copies: 2; label: CyDye5-dUTP incorporated in the synthesized complementary strand; 3' TTTTT single-stranded linker to array surface; dsDNA, one strand shown
T1 sequence: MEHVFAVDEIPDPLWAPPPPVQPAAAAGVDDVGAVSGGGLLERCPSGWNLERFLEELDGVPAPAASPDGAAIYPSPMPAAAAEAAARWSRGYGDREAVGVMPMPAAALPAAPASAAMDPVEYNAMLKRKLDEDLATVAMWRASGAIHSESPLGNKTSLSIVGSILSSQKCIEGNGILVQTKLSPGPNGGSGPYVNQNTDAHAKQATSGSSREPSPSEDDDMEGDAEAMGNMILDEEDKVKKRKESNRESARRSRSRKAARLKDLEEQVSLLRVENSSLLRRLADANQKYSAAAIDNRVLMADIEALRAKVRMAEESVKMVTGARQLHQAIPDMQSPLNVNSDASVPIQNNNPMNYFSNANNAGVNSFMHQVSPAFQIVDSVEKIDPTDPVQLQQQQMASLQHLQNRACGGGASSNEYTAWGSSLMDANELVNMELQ
Procedure, shortened: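 For the binding signal, per-feature fluorescence intensity was read in arbitrary units on an Axon 4000B scanner. Before scanning, a 2% BSA-blocked custom Agilent array made double-stranded with Cy5-dUTP was washed after 1 h at 25 °C with 200 nM protein and 50 µM zinc acetate. The proteins were Ni–NTA-purified transcription factors with N-terminal polyhistidine and DsRed fusions, expressed in E. coli BL21-CodonPlus.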

Compared with “CTCAAAACCACACCGTTAAATGTTTTACCCTACTCTCGTACGGAGTCACCTAGTGCAG”, “TATATACTCTCTTCGTTTCAAAATGTTTGACGCCGTTAACCGGAGTCACCTAGTGCAG” is lower in binding signal: 39200 fluorescence intensity (a.u.) for the first, 3670 fluorescence intensity (a.u.) for the second.

Compared with “TTAAAACTCAATTAATCACACGTTATTACCACCTCGTTTTCGGAGTCACCTAGTGCAG”, “TGACAGCCACAAGTATGATGTGATAAAGTGTGGCTATAAACGGAGTCACCTAGTGCAG” is higher in binding signal: 3210 fluorescence intensity (a.u.) for the first, 65500 fluorescence intensity (a.u.) for the second.

Going from “TATATATATATATATATATAAAGTGTATGACATGTGATCACGGAGTCACCTAGTGCAG” to “ATAGTATAAAAGTAATGTGATGTGGCTTTATGAGAGAAAACGGAGTCACCTAGTGCAG”, the binding signal falls from 3970 fluorescence intensity (a.u.) to 3780 fluorescence intensity (a.u.).

Going from “GGAGAAAATTGCGGAGGGGATCCACAGTTCCAGCCGCGTGCGGAGTCACCTAGTGCAG” to “ACAAAATTTATTTCCAGGTGGCGTCTCCTCATTGGCCAGCCGGAGTCACCTAGTGCAG”, the binding signal rises from 3190 fluorescence intensity (a.u.) to 4370 fluorescence intensity (a.u.).

Going from “TGGGTGAGAGTTTGAACCCGAACATATGACACATCTATGTCGGAGTCACCTAGTGCAG” to “TATGTCAATACTGTATGCATATATTAACATAAAATATCTCCGGAGTCACCTAGTGCAG”, the binding signal rises from 3270 fluorescence intensity (a.u.) to 4760 fluorescence intensity (a.u.).

First: ATCACTCTACTTTGTCTGTGTCATATTATAAGCTGCTTGACGGAGTCACCTAGTGCAG
Second: ACAATTACTGTATTGTGCATATAAGCTGCATATCTATCACCGGAGTCACCTAGTGCAG
The binding signal of the first is lower: 5640 fluorescence intensity (a.u.) for the first, 39900 fluorescence intensity (a.u.) for the second.

Compared with “AGAAAGCAACATGCTGTCCCGGTGGCACATCCGATTAGTACGGAGTCACCTAGTGCAG”, “GGCTTCCCGCGCCACAAGCTTTGCCGCCACCTCCTCCTCGCGGAGTCACCTAGTGCAG” is lower in binding signal: 3680 fluorescence intensity (a.u.) for the first, 3230 fluorescence intensity (a.u.) for the second.

Going from “CAGAGTTCCGTTCTGAATTTCTGGTGAGTCATCTGCTGAACGGAGTCACCTAGTGCAG” to “GTTGTCAGTTGGATAGAACCAGTCCAGGAACGTGTGGCCCCGGAGTCACCTAGTGCAG”, the binding signal falls from 8920 fluorescence intensity (a.u.) to 3240 fluorescence intensity (a.u.).

First: CCTTAGGCTACGTTGGCTTTTGCATTTTGGCGTGGATTTTCGGAGTCACCTAGTGCAG
Second: GTTGCCTTCGTGTCCAGTGGATAGATAAGGATAGGATTTTCGGAGTCACCTAGTGCAG
The binding signal of the first is lower: 14400 fluorescence intensity (a.u.) for the first, 65500 fluorescence intensity (a.u.) for the second.

First: CGCGGATCGGCCGCGAGGCGCACGTGGACATCACCACCAACGGAGTCACCTAGTGCAG
Second: GAGCGCTGCGTGCGCGCGCGTCCGCGGCCACGCCATCCGCCGGAGTCACCTAGTGCAG
The binding signal of the first is lower: 4220 fluorescence intensity (a.u.) for the first, 4600 fluorescence intensity (a.u.) for the second.

Going from “AGATGGCGGCGGCGGCGCAGATCCGGCCTCCACGCGCGCACGGAGTCACCTAGTGCAG” to “ATGGTGGAGAAGGTGACGATGACACGAGGTGATCTGGATCCGGAGTCACCTAGTGCAG”, the binding signal falls from 3940 fluorescence intensity (a.u.) to 3680 fluorescence intensity (a.u.).

Compared with “GCGAGCTGTGCCGTTCTTGATCACCGAGGCGATGGCGGCGCGGAGTCACCTAGTGCAG”, “GCCGCCGCCGCCGGAGAAGATGATGGTGCCGCTGGATCCGCGGAGTCACCTAGTGCAG” is higher in binding signal: 39200 fluorescence intensity (a.u.) for the first, 43500 fluorescence intensity (a.u.) for the second.

First: GAAGCTGTCATCGCTGATGCGGCGAAGAGATCATCATCACCGGAGTCACCTAGTGCAG
Second: GAGCCGCTGATCCGCTGCACGGCGGCGCGGAGCGCGTCGACGGAGTCACCTAGTGCAG
The binding signal of the first is lower: 4450 fluorescence intensity (a.u.) for the first, 39100 fluorescence intensity (a.u.) for the second.

Going from “TTGATGGCGATCTGCGAGGCCGTGCGGGTCACGGAGCGCGCGGAGTCACCTAGTGCAG” to “GCTGCACGGCCGCGGCGTGGCGCTGACGGCGACGGTGAGGCGGAGTCACCTAGTGCAG”, the binding signal falls from 30900 fluorescence intensity (a.u.) to 5740 fluorescence intensity (a.u.).

Going from “CCCGCGCCGCGGCGGATCGATGGAGCTGTTCGAGCGCGCGCGGAGTCACCTAGTGCAG” to “CGGCGCAGATCCGGCGAGCGGCGGCGGCGGAAGCTGATGGCGGAGTCACCTAGTGCAG”, the binding signal rises from 3160 fluorescence intensity (a.u.) to 39900 fluorescence intensity (a.u.).

First: GATGATGATGATGATGATGATGAGAAGGTGGTGCCGCCGCCGGAGTCACCTAGTGCAG
Second: GTTTGGAATTTTGGATAGAAATTCCGGGCGTGACACATCGCGGAGTCACCTAGTGCAG
The binding signal of the first is lower: 4280 fluorescence intensity (a.u.) for the first, 5880 fluorescence intensity (a.u.) for the second.

Going from “ATGTCGCTGTGGCTCATCCGGCCCAAGCCCATTTCCCCACCGGAGTCACCTAGTGCAG” to “AAACTGAAGGGTATTTTCACAAAATTTCCTTTTCTTTCTCCGGAGTCACCTAGTGCAG”, the binding signal falls from 29500 fluorescence intensity (a.u.) to 6620 fluorescence intensity (a.u.).

Going from “GTATATGCGTCATGTGCGTCTTCCCTGTCACGAGTGCGTGCGGAGTCACCTAGTGCAG” to “ACATGTGGGTCCTGTTGACATGTAGGTGCCACCTTGGCATCGGAGTCACCTAGTGCAG”, the binding signal falls from 7200 fluorescence intensity (a.u.) to 4440 fluorescence intensity (a.u.).

First: GAAACTTTCCTACGCACAAACTTTCAACTTTTACGTCACACGGAGTCACCTAGTGCAG
Second: CATGCTATGTGCTCAAAGGGCAACGGTCGACGTGTGCCTTCGGAGTCACCTAGTGCAG
The binding signal of the first is lower: 3340 fluorescence intensity (a.u.) for the first, 4110 fluorescence intensity (a.u.) for the second.

First: AGATCTGCACAACCATAACGGCTAAAGAGGAGATACCAAACGGAGTCACCTAGTGCAG
Second: ACACAGATCTGCAACCAAAACAAATGCAACACTAAACACCCGGAGTCACCTAGTGCAG
The binding signal of the first is higher: 65500 fluorescence intensity (a.u.) for the first, 26100 fluorescence intensity (a.u.) for the second.

First: CTAAACAAAGGATGAGGCTATGAGCACCCACCAACCATACCGGAGTCACCTAGTGCAG
Second: GCACAACCGCACACGAGACGACGTCACCCACAACCGCACGCGGAGTCACCTAGTGCAG
The binding signal of the first is higher: 34200 fluorescence intensity (a.u.) for the first, 6040 fluorescence intensity (a.u.) for the second.
